Test results as given in ChEMBL document CHEMBL4513135, “CO-ADD screening of IQOG CSIS (Spain) compounds”.
Results with a measured potency or affinity are listed apart.

How the values were obtained:
Klebsiella pneumoniae = settings: Concentration 32 ug.mL-1; ASSAY_TEST Inhibition of Bacterial Growth; detection method Absorption (OD600); MEDIA CAMHB; plate type 384well; NBS; CORNING #3640; time 18 hr
Candida albicans = settings: 32 ug/mL
Cryptococcus neoformans = settings: Concentration 32 ug.mL-1; ASSAY_TEST Inhibition of Fungal Growth; detection method Resazurin; Absorption (OD600-OD570); plate type 384well; NBS; CORNING #3640

Row | Compound | Inhibition (Klebsiella pneumoniae) | Inhibition (Candida albicans) | Inhibition (Cryptococcus neoformans)
1 | CN(Cc1cn(Cc2ccccc2)nn1)Cc1cc2cc(OCCCC3CCN(Cc4ccccc4)CC3)ccc2n1C | 4.39% | 2.75% | -73.92%
2 | COc1ccc(C2c3c(nc4c(c3N)CCCC4)Oc3ccc4ccccc4c32)cc1OC (configuration not stated) | -20.58% | 2.65% | 0.83%
3 | Cn1c(C(=O)N2CCOCC2)cc2cc(OCCCC3CCN(Cc4ccccc4)CC3)ccc21 | 2.68% | 1.38% | -96.05%
4 | N#CC1=C(Cl)Oc2c(ccc3ccccc23)C1c1ccccc1 (configuration not stated) | 10.59% | 4.15% | -59.47%
5 | CNN=C1N=C(SCc2ccccc2)SC1=O | 8.63% | -0.64% | -3.27%
6 | O=C(Cc1c[nH]c2ccccc12)NN=Cc1ccccc1 | -6% | -0.87% | -1.93%
7 | CC(=O)Nc1nc(Cl)c(C#N)c(-c2ccccc2)c1C#N | 7.97% | 1.84% | -41.58%
8 | C#CCN(C)c1nc(Cl)c(C#N)c(-c2ccccc2)c1C#N | 7.31% | 11.2% | -24.12%
9 | Nc1c2c(nc3c1C(c1ccccc1)c1ccc4ccccc4c1O3)CCCC2 (configuration not stated) | 7.96% | 0.57% | 5.07%
10 | N#CC1=C(Cl)Oc2c(ccc3ccccc23)C1c1cccc([N+](=O)[O-])c1 (configuration not stated) | 4.09% | 6.77% | -37.01%
11 | N#CC1=C(Cl)Oc2c(ccc3ccccc23)C1c1ccc([N+](=O)[O-])cc1 (configuration not stated) | 16.96% | 10.5% | -69.24%
12 | C#CCNC.O=C(O)C(=O)O | 9.05% | 4.18% | -8.52%
13 | COC(=O)C(C#N)=Cc1ccccc1 | 12.71% | 3.86% | -2.58%
14 | Cc1nn(-c2ccccc2)c2nc(C)n3nc(-c4ccccc4)nc3c12 | 3.45% | -2.98% | -5.73%
15 | COc1ccc(-c2cc(-c3cc4c(OC)ccc(OC)c4nc3Cl)cc(=O)[nH]2)cc1 | 5.89% | 0.7% | -87.69%
16 | CC1=C(C(=O)N2[C@@H]3C[C@H]4CCC3(CS2(=O)=O)C4(C)C)C(c2ccccc2)C(C#N)=C(N)O1 (some centres not stated) | 14.51% | 3.41% | -6.44%
17 | O=C(O)/C(=C\c1ccccc1)NC(=O)c1ccccc1 | 17.85% | 1.39% | -3.88%

Row | Compound | Inhibition (Klebsiella pneumoniae) | Inhibition (Candida albicans) | Inhibition (Cryptococcus neoformans)
18 | CCCC(=O)NCc1c(-c2ccc(Cl)cc2)nc2ccccn12 | -10.71% | 1.27% | -9.45%
19 | C#CCN(C)Cc1cc2cc(OCc3ccc(OC)c4ncccc34)ccc2n1C | -13.41% | 6.72% | -26.86%
20 | CC(=O)NC(=Cc1ccccc1)C(=O)O | 19.96% | 2.49% | -0.91%
21 | CCOC(=O)C1=C(C)OC(N)=C(C#N)C1c1ccco1 (configuration not stated) | 6.85% | 1.71% | -29.39%
22 | N#CC1=C(N)Oc2ccc3ccccc3c2C1c1ccccc1 (configuration not stated) | 9.26% | 1.08% | -36.46%
23 | CC(C)(C)OC(=O)Nc1ncccc1Br | 19.74% | 1.17% | -55.01%
24 | CCOC(=O)/C(C#N)=C\c1ccc(Cl)cc1 | 4.33% | -0.09% | -5.03%
25 | N#CC1=C(N)NC(=O)CC1c1ccccc1 (configuration not stated) | 22.17% | 1.7% | -51.84%
26 | CC1Cc2c(Br)nc3nc4c(c(N)c3c2NC1=O)CCCC4 (configuration not stated) | 20.62% | -0.9% | -91.63%
27 | Cc1[nH]nc2c1C(c1ccc(O)c(O)c1)C(C#N)=C(N)O2 (configuration not stated) | 21.92% | 0.31% | 0.65%
28 | Cc1[nH]c2ccc(OCc3ccccc3)cc2c1C(=O)NN | 5.83% | 1.23% | -5.65%
29 | CC(=O)Oc1ccc(C=C2N=C(c3ccccc3)OC2=O)cc1 | -12.75% | -0.21% | -12.33%
30 | CCOC(=O)c1c(C)[nH]c(=O)c(C#N)c1-c1ccccc1 | 10.06% | 2.08% | -38.24%
31 | N#Cc1c(-c2ccccc2)c2ccc3ccccc3c2oc1=O | 8.94% | 3.25% | -60.47%
32 | CNC(=O)NC1(C(=O)O)CC1c1ccccc1 (configuration not stated) | 13.01% | 0.9% | -2.43%
33 | COC(=O)C(=Cc1ccccc1)NC(=O)c1ccccc1 | 12.18% | 0.5% | -5.65%
34 | COc1ccc(C=C2N=C(c3ccccc3)OC2=O)cc1 | 13.35% | 0.77% | -7.5%
